Unmarked numbers belong to inactive results. For part of these data: Entries with a potency or affinity are not part of this list. The source made the active and inactive calls. Unless noted, no rule for the calls is given here.

Assay [1] is described as follows: antimalarial activity against Dd2 strain (AID 2302;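 active = growth inhibition above 50% at the single 2 µM test dose, taken to imply half-maximal potency below 2 µM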;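 also: 0% = DMSO untreated growth and 100% = chloroquine plus artemisinin killed control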). Conditions: P. falciparum Dd2 in RBCs, LDH growth readout, 72 h; at 2 µM; stronger effect = higher value.
Assay [2] in a line: human hepatoma cell viability loss – ATP luminescence, cytotoxicity control for P. falciparum antimalarial project, primary screen (AID 2303;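 active = inhibition above 50%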;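 also: 0% = DMSO wells and 100% = digitonin-killed cells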). The following applies: HepG2 viability, 24-48 h, at 10 µM, stronger effect = higher value.
The target of assay [3] is L-lactate dehydrogenase (Plasmodium falciparum (isolate CDC / Honduras)) (UniProt Q27743). Briefly: PfLDH activity inhibition – cell lysate, 3D7 strain, counter-screen for P. falciparum growth inhibition project (AID 2304).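 Also: 0% = vehicle and 100% = reference inhibitor.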 The following applies: P. falciparum 3D7 crude extract, LDH APAD/NBT absorbance; at 2 µM; stronger effect = higher value.
Sequence of L-lactate dehydrogenase (Plasmodium falciparum (isolate CDC / Honduras)) (Q27743 whole entry, looked up): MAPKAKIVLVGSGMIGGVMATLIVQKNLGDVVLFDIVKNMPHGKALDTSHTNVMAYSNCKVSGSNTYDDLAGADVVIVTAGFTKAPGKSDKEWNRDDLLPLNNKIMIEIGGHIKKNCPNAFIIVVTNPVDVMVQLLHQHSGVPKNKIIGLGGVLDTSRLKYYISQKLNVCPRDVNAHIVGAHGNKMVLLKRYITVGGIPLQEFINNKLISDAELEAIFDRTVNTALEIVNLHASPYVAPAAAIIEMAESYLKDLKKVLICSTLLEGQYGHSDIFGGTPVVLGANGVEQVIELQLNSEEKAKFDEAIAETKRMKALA
Assay [4] in a line: inhibition of 3D7 malaria parasite growth – strain 3D7 (AID 2306).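 Also: 0% = DMSO wells and 100% = chloroquine plus artemisinin control wells.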 Conditions: P. falciparum 3D7 erythrocytic growth, LDH absorbance, 72 h; at 2 µM; stronger effect = higher value.
Assay [5] concerns the target Calcium-dependent protein kinase 1 (Plasmodium falciparum (isolate 3D7)) (UniProt P62344). Briefly: PfCDPK1 kinase inhibitors, biochemical, TCAMS library (AID 1159585; cut-off not given, nearly all actives have IC50 up to about 0.98 µM;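 also: inhibitors leave more ATP so luminescence rises with inhibition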). The following applies: recombinant PfCDPK1, Kinase-Glo ATP depletion luminescence.
Assay [6] addresses Plasmodium falciparum protein kinase 6 (PK6, PF3D7_1337100) (UniProt Q8IDW1). Kind of assay: PfPK6 kinase inhibitors, biochemical, TCAMS library (AID 1159586). The following applies: recombinant PfPK6, Kinase-Glo ATP depletion luminescence.
Assay [7] has as its target Protein kinase 7 (PK7), Plasmodium falciparum 3D7 (PF3D7_0213400) (UniProt Q7YTF7). Briefly: inhibition of Plasmodium PK7 catalytic activity – biochemical, TCAMS antimalarial set, Kinase-Glo luminescence (AID 1159587). Conditions: recombinant PfPK7, Kinase-Glo ATP depletion luminescence.
The target in assay [8] is Calcium-dependent protein kinase 4 (Plasmodium falciparum (isolate 3D7)) (UniProt Q8IBS5). Kind of assay: PfCDPK4 kinase inhibitors, biochemical, TCAMS library (AID 1159588; cut-off not given, nearly all actives have IC50 up to about 0.91 µM). Conditions: recombinant PfCDPK4, Kinase-Glo ATP depletion luminescence.
Sequence of Calcium-dependent protein kinase 4 (Plasmodium falciparum (isolate 3D7)) (Q8IBS5 whole entry, looked up): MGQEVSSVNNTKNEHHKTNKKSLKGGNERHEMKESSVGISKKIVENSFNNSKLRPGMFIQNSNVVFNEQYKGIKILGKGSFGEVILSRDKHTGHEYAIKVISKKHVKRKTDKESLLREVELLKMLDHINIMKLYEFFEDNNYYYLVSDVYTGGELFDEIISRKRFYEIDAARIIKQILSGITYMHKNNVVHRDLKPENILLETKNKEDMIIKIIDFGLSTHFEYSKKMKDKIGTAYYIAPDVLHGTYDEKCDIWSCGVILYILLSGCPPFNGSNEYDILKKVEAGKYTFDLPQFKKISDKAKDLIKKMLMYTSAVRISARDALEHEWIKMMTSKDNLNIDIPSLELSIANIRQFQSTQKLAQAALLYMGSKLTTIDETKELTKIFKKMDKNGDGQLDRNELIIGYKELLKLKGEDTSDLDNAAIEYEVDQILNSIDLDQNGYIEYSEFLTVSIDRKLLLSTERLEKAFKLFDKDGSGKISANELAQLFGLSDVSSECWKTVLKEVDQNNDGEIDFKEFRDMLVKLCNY

Sequence of Protein kinase 7 (PK7), Plasmodium falciparum 3D7 (PF3D7_0213400) (Q7YTF7 1-343): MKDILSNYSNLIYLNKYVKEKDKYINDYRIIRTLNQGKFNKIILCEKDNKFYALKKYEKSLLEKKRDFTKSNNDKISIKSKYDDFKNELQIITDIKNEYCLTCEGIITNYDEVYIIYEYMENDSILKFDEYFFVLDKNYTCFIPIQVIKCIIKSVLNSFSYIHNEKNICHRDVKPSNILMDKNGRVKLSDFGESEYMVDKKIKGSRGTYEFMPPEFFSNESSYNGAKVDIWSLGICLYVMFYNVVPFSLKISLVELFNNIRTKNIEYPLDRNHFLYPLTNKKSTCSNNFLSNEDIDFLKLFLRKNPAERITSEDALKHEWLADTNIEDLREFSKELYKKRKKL
Sequence of Plasmodium falciparum protein kinase 6 (PK6, PF3D7_1337100) (Q8IDW1 1-305): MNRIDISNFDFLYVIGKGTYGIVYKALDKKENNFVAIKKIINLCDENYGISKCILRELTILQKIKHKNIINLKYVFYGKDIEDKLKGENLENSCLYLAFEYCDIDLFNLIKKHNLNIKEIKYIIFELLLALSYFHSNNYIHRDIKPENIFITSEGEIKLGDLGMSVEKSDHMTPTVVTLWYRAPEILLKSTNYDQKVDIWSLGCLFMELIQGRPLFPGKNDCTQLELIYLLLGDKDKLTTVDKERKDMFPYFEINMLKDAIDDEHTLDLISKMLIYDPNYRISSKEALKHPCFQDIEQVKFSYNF
Sequence of Calcium-dependent protein kinase 1 (Plasmodium falciparum (isolate 3D7)) (P62344 whole entry, looked up): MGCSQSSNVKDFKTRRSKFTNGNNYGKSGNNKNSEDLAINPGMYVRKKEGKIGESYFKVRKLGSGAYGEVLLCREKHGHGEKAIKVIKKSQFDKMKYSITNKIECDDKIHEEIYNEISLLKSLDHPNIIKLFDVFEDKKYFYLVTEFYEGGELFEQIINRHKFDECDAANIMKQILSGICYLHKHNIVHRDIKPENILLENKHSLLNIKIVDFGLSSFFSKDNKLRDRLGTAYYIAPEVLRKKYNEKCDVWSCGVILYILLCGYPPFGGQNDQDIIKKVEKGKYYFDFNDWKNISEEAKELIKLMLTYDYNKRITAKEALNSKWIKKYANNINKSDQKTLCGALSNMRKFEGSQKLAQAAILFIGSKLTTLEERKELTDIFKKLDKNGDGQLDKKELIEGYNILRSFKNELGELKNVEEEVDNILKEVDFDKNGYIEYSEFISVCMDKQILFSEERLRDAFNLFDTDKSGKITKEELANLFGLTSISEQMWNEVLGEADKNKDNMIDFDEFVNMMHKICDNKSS

Regarding `Cc1cc(-c2ccc3c(c2)CC[C@@H](N[C@@H](C)c2ccccc2)C3)cnc1N`, the growth inhibition was 7% in assay [1] and 98% (active) in assay [4]. Besides, the inhibition in assay [2] was 3%; in assay [3], -2%. Moreover, the result in assay [5], in assay [6], in assay [7] and in assay [8] was inactive.
`CCOC(=O)c1cn(CC)c2cc(N(C)CCc3ccc(OC)c(OC)c3)c(F)cc2c1=O`: the growth inhibition is 96% (active) in assay [1] and 92% (active) in assay [4]. The figures for the inhibition in assay [2] and in assay [3] were 9% and 4%, respectively. In addition, the result in assay [5], in assay [6], in assay [7] and in assay [8] was inactive.
As for `COc1c(C=NNc2nc(Nc3ccccc3)nc(Nc3ccccc3)n2)ccc(Br)c1O`, the growth inhibition was 37% in assay [1] and 98% (active) in assay [4]. Moreover, the inhibition in assay [2] was 63% (active); in assay [3], 5%. The result in assay [5], in assay [6], in assay [7] and in assay [8] was inactive.
As to `CC(C)CCCC(C)(C)NC[C@@H](O)[C@H](Cc1ccccc1)NC(=O)c1cc(NC(C)C)cc(N2CCCCS2(=O)=O)c1F`, the growth inhibition is 99% (active) in assay [1] and 98% (active) in assay [4]. Besides, the inhibition is 11% in assay [2] and -3% in assay [3]. Besides, the outcome in assay [5], in assay [6], in assay [7] and in assay [8] was inactive.
Turning to `CCC(CC)C(CC(=O)NC(C)(C)CCc1ccccc1OC)Nc1ccc(C#N)c2ccccc12` (centres undefined), the values for the growth inhibition in assay [1] and in assay [4] were 91% (active) and 93% (active), respectively. The inhibition in assay [2] was 9%; in assay [3] it was -1%. Moreover, the result in assay [5], in assay [6], in assay [7] and in assay [8] was inactive.
For the compound `CCOc1c(OC)ccc2c1CCN(CCN1CCC(NC(=O)c3ccc(-c4cccc(C(F)(F)F)c4C(F)(F)F)cc3)CC1)C2`, the growth inhibition is 57% (active) in assay [1] and 102% (active) in assay [4]. In addition, the inhibition in assay [2] was 30%; in assay [3] it was -7%. In addition, the outcome in assay [5], in assay [6], in assay [7] and in assay [8] was inactive.
Regarding `Cc1cccc2[nH]c(-c3cccc(-c4cccc(NC(=O)c5cccnc5)c4)c3)nc12`, the growth inhibition was 56% (active) in assay [1] and 101% (active) in assay [4]. For the same compound, the inhibition in assay [2] was 28%; in assay [3], -5%. The result in assay [5], in assay [6], in assay [7] and in assay [8] was inactive.
For `Cc1cccc(/C=C/C(=O)NC2CCC(N3CCC(c4ccccc4C)CC3)CC2)c1` (centres undefined), the growth inhibition in assay [1] is 20%; in assay [4], 92% (active). In addition, the inhibition in assay [2] is 67% (active); in assay [3], -3%. The outcome in assay [5], in assay [6], in assay [7] and in assay [8] was inactive.
In the case of `Nc1ncc(-c2ccc(F)cc2)cc1-c1nc2ccc(Cl)cc2[nH]1`, the growth inhibition was 44% in assay [1] and 99% (active) in assay [4]. The results for the inhibition in assay [2] and in assay [3] were 45% and 0%, respectively. In addition, the result in assay [5], in assay [6], in assay [7] and in assay [8] was inactive.
In the case of `CN1CCC(C(=O)N(Cc2ccc(-c3ccc(CNCCc4ccccc4)cn3)cc2)C2Cc3ccccc3C2)CC1`, the results for the growth inhibition in assay [1] and in assay [4] were 97% (active) and 88% (active), respectively. Besides, the inhibition in assay [2] is 65% (active); in assay [3] it was -2%. Also, the outcome in assay [5], in assay [6], in assay [7] and in assay [8] was inactive.
For `NC1=NC(c2ccccc2)(c2ccccc2)C(=O)N1CCOc1ccccc1`, the figures for the growth inhibition in assay [1] and in assay [4] were 57% (active) and 90% (active), respectively. Also, the inhibition in assay [2] was 42%; in assay [3], 0%. Also, the result in assay [5], in assay [6], in assay [7] and in assay [8] was inactive.
Consider `O=C(/C=C/c1ccc(Cl)c(Cl)c1)NCCCCCN1CCC(NC(=O)Nc2ccc(C(F)(F)F)cc2)CC1`, for which the growth inhibition in assay [1] is 34%; in assay [4] it was 94% (active). Besides, the inhibition was 58% (active) in assay [2] and 3% in assay [3]. Moreover, the result in assay [5], in assay [6], in assay [7] and in assay [8] was inactive.
For the compound `CN(C)CCCOc1ccc(CN2CC[C@H](NC(=O)c3ccc(Cl)c(Cl)c3)C2)cc1Cl`, the growth inhibition is 35% in assay [1] and 100% (active) in assay [4]. The inhibition in assay [2] is 65% (active); in assay [3] it was 1%. Also, the result in assay [5], in assay [6], in assay [7] and in assay [8] was inactive.
Turning to `CN1CCC(N(C)C(=O)C=Cc2cn(-c3ccccc3)nc2-c2cc3ccccc3o2)CC1`, the growth inhibition in assay [1] was 5%; in assay [4] it was 92% (active). Moreover, the inhibition in assay [2] was 38%; in assay [3], 2%. The result in assay [5], in assay [6], in assay [7] and in assay [8] was inactive.
For `COc1ccc(Cl)cc1NC(=O)Nc1ccnc2ccccc12`, the results for the growth inhibition in assay [1] and in assay [4] were 44% and 101% (active), respectively. For the same compound, the inhibition is 13% in assay [2] and -6% in assay [3]. Besides, the result in assay [5], in assay [6], in assay [7] and in assay [8] was inactive.
Turning to `O=C(Nc1ccc(Cl)cc1)Nc1ccc2nonc2c1`, the growth inhibition was 77% (active) in assay [1] and 94% (active) in assay [4]. Moreover, the inhibition is -25% in assay [2] and -4% in assay [3]. Moreover, the result in assay [5], in assay [6], in assay [7] and in assay [8] was inactive.
As for `CNC(=O)c1c(NC(=O)c2cccs2)sc2c1CCCC2`, the growth inhibition in assay [1] is 2%; in assay [4], 94% (active). Moreover, the values for the inhibition in assay [2] and in assay [3] were 2% and -1%, respectively. In addition, the result in assay [5], in assay [6], in assay [7] and in assay [8] was inactive.
For the compound `CN1CCCc2ccc(NC(=O)C=Cc3ccc(-c4ccc(F)cc4F)o3)cc2C1`, the figures for the growth inhibition in assay [1] and in assay [4] were 20% and 98% (active), respectively. Moreover, the inhibition in assay [2] was 8%; in assay [3], -5%. Also, the outcome in assay [5], in assay [6], in assay [7] and in assay [8] was inactive.
